The sample as a whole holds a higher share of hits than the screen did.
KDM5B inhibitor = blocks human KDM5B histone demethylase activity; Q9UGL1; KDM5B demethylase, FDH-coupled NADH fluorescence (FDH is formaldehyde dehydrogenase); Potency, µM (doses to about 57.7 µM), most hits filed as inhibitors; hit rate 2.6% among 220,000; active = well fitted inhibition curve with a large enough effect; note: 0% is about no effect; nearly all actives have a fitted effect of over 70% in size
Target sequence (Q9UGL1 whole entry, looked up): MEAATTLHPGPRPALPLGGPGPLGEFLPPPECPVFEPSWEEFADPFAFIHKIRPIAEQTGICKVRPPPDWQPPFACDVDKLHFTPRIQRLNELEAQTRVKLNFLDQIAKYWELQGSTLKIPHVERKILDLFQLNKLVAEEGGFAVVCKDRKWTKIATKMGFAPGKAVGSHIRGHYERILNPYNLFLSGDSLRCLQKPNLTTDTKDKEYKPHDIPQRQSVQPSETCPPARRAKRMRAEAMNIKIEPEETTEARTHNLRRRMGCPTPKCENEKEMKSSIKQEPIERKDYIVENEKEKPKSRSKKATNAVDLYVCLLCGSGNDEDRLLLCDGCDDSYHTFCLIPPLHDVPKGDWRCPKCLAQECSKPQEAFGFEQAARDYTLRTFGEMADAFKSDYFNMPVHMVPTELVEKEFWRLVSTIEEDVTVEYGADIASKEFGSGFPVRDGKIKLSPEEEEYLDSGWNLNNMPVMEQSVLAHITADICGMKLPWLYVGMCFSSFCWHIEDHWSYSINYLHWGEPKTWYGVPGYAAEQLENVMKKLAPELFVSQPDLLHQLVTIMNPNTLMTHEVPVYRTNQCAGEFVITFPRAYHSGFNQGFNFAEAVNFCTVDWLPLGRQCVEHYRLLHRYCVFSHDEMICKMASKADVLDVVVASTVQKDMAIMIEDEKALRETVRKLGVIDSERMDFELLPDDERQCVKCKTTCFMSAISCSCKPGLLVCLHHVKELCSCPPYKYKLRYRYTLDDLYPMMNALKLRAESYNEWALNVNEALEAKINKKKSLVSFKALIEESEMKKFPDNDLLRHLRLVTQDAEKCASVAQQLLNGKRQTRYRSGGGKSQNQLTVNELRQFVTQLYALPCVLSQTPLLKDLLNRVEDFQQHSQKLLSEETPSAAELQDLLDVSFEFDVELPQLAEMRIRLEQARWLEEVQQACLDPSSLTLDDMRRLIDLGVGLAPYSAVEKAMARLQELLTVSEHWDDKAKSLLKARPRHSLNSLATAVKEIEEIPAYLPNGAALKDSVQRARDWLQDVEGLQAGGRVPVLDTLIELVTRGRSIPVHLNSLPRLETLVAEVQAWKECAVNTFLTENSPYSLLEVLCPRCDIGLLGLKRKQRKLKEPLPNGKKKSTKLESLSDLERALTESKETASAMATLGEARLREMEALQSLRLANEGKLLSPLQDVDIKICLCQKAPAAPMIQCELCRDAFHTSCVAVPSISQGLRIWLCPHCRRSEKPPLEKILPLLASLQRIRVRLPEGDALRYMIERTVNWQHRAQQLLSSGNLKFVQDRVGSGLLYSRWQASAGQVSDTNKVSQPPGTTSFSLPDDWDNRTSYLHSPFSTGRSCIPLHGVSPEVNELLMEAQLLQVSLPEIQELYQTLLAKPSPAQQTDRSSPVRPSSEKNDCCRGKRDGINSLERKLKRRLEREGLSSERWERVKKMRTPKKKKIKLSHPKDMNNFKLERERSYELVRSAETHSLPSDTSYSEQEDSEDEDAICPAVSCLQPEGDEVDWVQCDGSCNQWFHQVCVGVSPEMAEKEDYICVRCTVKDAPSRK
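Coupled FDH/NAD⁺ fluorescence readout. KDM5BΔAP 200 nM final; compound titration, 10 min RT preincubation; substrate mix 12.5 µM H3K4me3, 25 µM 2-OG, 50 µM Fe(II), 100 µM ascorbate, 0.25 mM NAD⁺, 0.25 U/mL FDH; ΔRFU over 30 min.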
* marks the source's active call; other numbers are inactive results. Potency is the fitted concentration of half-maximal effect.

Cc1ccc(C2c3[nH]c4ccccc4c3CCN2C(=O)CCC2CCCC2)cc1 (stereo not given) was read as KDM5B inhibitor inactive.
O=C(NCCCNc1ccccc1)NCCc1ccccn1 was read as KDM5B inhibitor inactive.
For CC1CCC(=NNC(=O)c2ccc(Br)o2)CC1 (stereo not given) the results were KDM5B inhibitor inactive.
Screening CCCc1noc(-c2nc(-c3ccc(OC)c(OC)c3)no2)n1 returned KDM5B inhibitor inactive.
N#Cc1ccc(CNCc2cc(Br)cs2)cc1 was read as KDM5B inhibitor inactive.
For CCCCn1c(=O)[nH]c(=O)c2c1nc(COC(=O)C1CCCC1)n2CC the results were KDM5B inhibitor inactive.
For CCN(CC)c1ccc(C(=O)NCc2nnc3ccc(-c4ccc(OC)cc4)nn23)cc1 the results were KDM5B inhibitor inactive.
For CC(=O)N1CCC(N2CC[C@@H](CO)N(C)c3ncccc3C2)CC1 the results were KDM5B inhibitor 35.5µM*.
`CCCCCc1ccc(-c2ccc(-c3ccc(C#N)cc3)nc2)cc1` gave KDM5B inhibitor inactive.
`OCCCn1cnc(-c2ccccc2)c1COCc1ccccc1` gave KDM5B inhibitor inactive.
Screening Cc1cc2nc(/C(C#N)=C/c3coc4ccccc4c3=O)[nH]c2cc1C returned KDM5B inhibitor inactive.
Screening c1ccc(OCc2noc(-c3ccc(NC4CCSC4)nc3)n2)cc1 (stereo not given) returned KDM5B inhibitor 28.2µM*.
For CCOc1cc(=O)n2c(c1C(=O)NCCOC)CCCCC2 the results were KDM5B inhibitor inactive.
`O=c1cc(N2CCOCC2)oc2c(-c3ccc(F)cc3)nccc12` gave KDM5B inhibitor 35.5µM*.
Screening CC(SC(C)c1ccccc1F)C(=O)NC(N)=O (stereo not given) returned KDM5B inhibitor inactive.
`CN1c2cccnc2CN(C2CCCCC2)CC[C@H]1CO` gave KDM5B inhibitor inactive.
`COC(=O)N1CCc2nc(C)nc(-c3ccc(Cl)cc3)c2CC1` gave KDM5B inhibitor inactive.
`Cc1ccc(CN(C)C(=O)c2cc(-c3cccnc3)nc3ccccc23)o1` gave KDM5B inhibitor inactive.
`CCCC(=O)Nc1nc2nc(CCC)cc(=O)n2[nH]1` gave KDM5B inhibitor inactive.
`CN(C)c1cccc(C(=O)N2CCNc3cnc(Nc4ccc(N5CCOCC5)cc4)nc3C2)c1` gave KDM5B inhibitor inactive.
COCC(=O)N(C1CCOCC1)C1CCN(C(=O)c2ccc(OC)nc2)CC1 was read as KDM5B inhibitor inactive.
For O=C(NCc1ccc(Cl)cc1)c1ccc2ccnn2c1 the results were KDM5B inhibitor 35.5µM*.
`CC(=O)c1c(C)[nH]c(C(=O)C(C)OC(=O)c2cnccn2)c1C` (stereo not given) gave KDM5B inhibitor inactive.
For COc1ccc(-n2cc(CN3CCC(O)CC3)c(-c3cccc(F)c3)n2)cc1 the results were KDM5B inhibitor 28.2µM*.
`Cc1noc(C)c1-c1cnc2[nH]cc(CC(=O)NCc3cccnc3)c2c1` gave KDM5B inhibitor 35.5µM*.
Screening CCOc1ccccc1C(=O)Nc1ccc(OCC)c2ncccc12 returned KDM5B inhibitor inactive.
COc1ccc(-c2nnc(C[C@@H]3C[C@@H](C(C)C)[C@H](CNC(=O)c4ccc(F)cc4)C=C3C)o2)cc1 was read as KDM5B inhibitor inactive.
`Cc1noc(-c2ccccc2NC(=O)c2ccncc2)n1` gave KDM5B inhibitor inactive.
`CC(C)NC(=O)Nc1c(NC2CCCCC2)c2ccccc2oc1=O` gave KDM5B inhibitor inactive.
CCn1cc(C(=O)N2CCCC(C(=O)Nc3cccc(-c4cc5ccccc5[nH]4)c3)C2)cn1 (stereo not given) was read as KDM5B inhibitor 28.2µM*.
`Cc1ccc(NC(=O)Cn2ccn3nc(-c4ccccc4)c(CO)c3c2=O)c(C)c1` gave KDM5B inhibitor 31.6µM*.
Screening CCNc1ncnc2c1CN(C1CCNCC1)C(=O)CN2C returned KDM5B inhibitor 56.2µM*.
For COc1ccc(F)cc1Nc1cnc2ccc(N(C)C)nn12 the results were KDM5B inhibitor 31.6µM*.
Cc1cccc(CN2CCCC(O)(CN3CCC(C)CC3)C2=O)c1 (stereo not given) was read as KDM5B inhibitor inactive.
Screening COCCNc1ncc(-c2ccc(OC)cc2)c2c1OCC2 returned KDM5B inhibitor 35.5µM*.
`CN1[C@@H](CCC(=O)N2CCN(c3ccccn3)CC2)CNC(=O)[C@@H]2[C@H]1CCN2Cc1ccc(CO)o1` gave KDM5B inhibitor 31.6µM*.
`CCCCNC(=O)c1cc2n(n1)CC(c1ccc(Cl)cc1)OC2` (stereo not given) gave KDM5B inhibitor inactive.
For Cc1c(Cl)cccc1NC(=O)c1ccc(NC(=O)C2=CSCCO2)cc1 the results were KDM5B inhibitor inactive.
`CCn1nc(C(=O)NCc2cccs2)c2ccccc2c1=O` gave KDM5B inhibitor inactive.
For COc1ccc(CN2Cc3[nH]nc(-c4cccc(OC)c4OC)c3CC2=O)cc1 the results were KDM5B inhibitor inactive.
O=C(c1ccncc1)N1CCC2(CC1)CN(c1ncccn1)CC2CO (stereo not given) was read as KDM5B inhibitor 22.4µM*.
`Cn1cc(CN2CCOC[C@H](Oc3cnccn3)C2)cn1` gave KDM5B inhibitor inactive.
Screening COc1ccc(C=O)cc1C(C)(C)C returned KDM5B inhibitor inactive.
`Cc1cnc(C(=O)Oc2ccc(-c3ccc(C#N)cc3)cc2)cn1` gave KDM5B inhibitor inactive.
`CCCn1c(=O)[nH]c(=O)c2c1nc(-c1ccc(OC)cc1)n2CCOC` gave KDM5B inhibitor inactive.
`COC1CCN(c2cc(-c3ccccc3)nc3c(C)noc23)CC1` gave KDM5B inhibitor inactive.
FC(F)(F)c1cccc(OCc2noc(-c3ccsc3)n2)c1 was read as KDM5B inhibitor inactive.
Screening Cc1cnc2c(S(=O)(=O)NC(C)CN3CCOCC3)cccc2c1 (stereo not given) returned KDM5B inhibitor inactive.
For c1ccc(Cc2noc(-c3nc(-c4ccc5c(c4)OCO5)no3)n2)cc1 the results were KDM5B inhibitor 35.5µM*.
COc1ccc(-c2cc(-c3ccccc3)nc3c(C)noc23)cc1OC was read as KDM5B inhibitor 25.1µM*.
For CC(C)C(=O)Nc1ccc(C2(C(=O)N3CCN(c4ccccc4)CC3)CCCCC2)cc1 the results were KDM5B inhibitor inactive.
For O=C(NCCc1ccccc1)c1ccc(CSc2nc3ccncc3n2Cc2ccc(F)cc2)cc1 the results were KDM5B inhibitor inactive.
CCn1cnc2c1c(=O)n(CC(=O)OCCOc1ccccc1)c(=O)n2Cc1ccccc1 was read as KDM5B inhibitor inactive.
Screening CN1CCC(OC2CCN(C(=O)c3ccc(F)cc3F)CC2)CC1 returned KDM5B inhibitor inactive.

Screening data as filed in PubChem.
